Shown are actives, neighbours in structure and some others; about 1.3% of the full set was active somewhere.
Tb PGK inh – inhibitors of T. brucei phosphoglycerate kinase; P07378; Potency, µM (doses to about 57.5 µM), without a hit: at the top dose activity change, negative = inhibition, hits mostly inhibitors; PGK/GAPDH coupled, Kinase-Glo luminescence, 60 min; actives 0.043% (n = 380,000); AID 602233; note: potency is the fitted concentration of half-maximal effect; % is set by controls: 0 for no effect and ±100 for the full control effect; nearly all actives have a fitted effect of over 60% in size
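Luminescent ATP detection (Kinase-Glo Plus) follows a 60-minute room-temperature incubation, with wells lacking PGK as controls. Buffer: 100 mM TEA (pH 7.6), 5 mM MgCl2, 0.01% Tween-20. Coupling enzyme GAPDH (100 nM final) supplies unstable 1,3-BPG in-well.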
WRN helicase inh – WRN helicase (human) inhibition; Potency, µM (doses to about 114 µM), inactives show at the highest dose activity change, negative = inhibition, actives largely listed as inhibitors; Q14191; WRN helicase unwinding, fluorescent forked duplex, kinetic; AID 651768; actives 0.46% (n = 360,000); note: potency is the fitted concentration of half-maximal effect; % is set by controls: 0 for no effect and ±100 for the full control effect; nearly all actives have a fitted effect of over 55% in size
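Enzyme (20 nM final) and test compound sit together 15 min at room temperature before substrate addition. Substrate is a single-forked duplex oligonucleotide (100 nM) labelled with fluorophore and quencher, with 2 mM ATP; helicase unwinding raises red fluorescence, read kinetically.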
Glioma ERSR ind – ER stress response induction in glioma | U87-MG GRP78 promoter luciferase reporter, 16 h | Potency, µM, without a hit: at the highest dose activation, hits mostly activators | actives 0.02% (n = 420,000) | AID 602332; note: potency is the fitted concentration of half-maximal effect; series mostly up to about 76 µM; % of control where 0% means no effect; nearly all actives have a fitted effect of over 35% in size
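ERSR induction read as luciferase luminescence (Bright-Glo, 10 min at room temperature) in stably transfected human U87-MG glioma cells exposed to compounds for 16 h, using GRP78 as sensor.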
PI5P4K alpha inh – PI5P4K alpha (human) kinase inhibition | P48426 | actives 1.2% (n = 330,000) | max response, % | PI5P4Kalpha enzyme, ADP-Glo luminescence, 60 min; hits give low values; active = max response of -50% or lower; inconclusive = between -30% and -50%; inactive = -30% or higher; note: value at the top dose of about 77 µM; % is set by controls: 0 for no effect and ±100 for the full control effect
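Compounds were pin-transferred onto PI5P4Kalpha and substrate in HEPES pH 7.4 buffer with EGTA, CHAPS and 5% DMSO. ATP (5 microM final) started the reaction, which ran 60 minutes at room temperature before ADP-Glo detection.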
Pin1 inhibitor – inhibitors of human Pin1 | Q13526 | Pin1 FP peptide displacement, HiFluor488, 10 min | Potency, µM (doses to about 115 µM), for the others: top-dose activity, negative = inhibition, usual class: inhibitors | actives 0.009% (n = 390,000) | AID 504891; active = well fitted inhibition curve with a large enough effect in the polarisation, with a control signal flat, not every such curve was filed as active; inconclusive = small, poorly fitted or top-dose-only effect, or effect the other way, or a change in a side signal; inactive = no such curve, though single readings can be large or run the other way; the % refers to the polarisation; note: potency is the fitted concentration of half-maximal effect; % is set by controls: 0 for no effect and ±100 for the full control effect
FEN1 inhibitor – human FEN1 inhibition | Potency, µM (highest dose often 114 µM), without a hit: at the highest dose activity change, negative = inhibition, most hits filed as inhibitors | P39748 | actives 0.35% (n = 390,000) | Recombinant FEN1 flap cleavage, fluorescence, 15 min; note: potency is the fitted concentration of half-maximal effect; % is set by controls: 0 for no effect and ±100 for the full control effect; nearly all actives have a fitted effect of over 65% in size
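Enzyme 10 nM, 15 min RT preincubation with compound; start with substrate 50 nM final; reads at 0 and 15 min; qHTS titration, four-parameter Hill fit.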
Starred values were filed as active, the others as inactive; i = inactive; ? = inconclusive; nt = not tested or not shown; [ ] = dose if it differs, or a comment. Unless noted, calls come from the whole dose curve; as a rule, active = well fitted curve in the direction sought with a large enough effect; inconclusive = small, poorly fitted or top-dose-only effect, or another doubt; inactive = no such curve, though single readings can be large; an effect the other way counts as inactive or inconclusive.

SMILES	Tb PGK inh	WRN helicase inh	Glioma ERSR ind	PI5P4K alpha inh	Pin1 inhibitor	FEN1 inhibitor
CC(C)(C)c1ccc(-c2nc(SCC(=O)Nc3ccc(Cl)cc3)[nH]c(=O)c2C#N)cc1	-12%	nt	8%	nt	nt	20µM*
Cc1ccc(/C=C2\SC(=S)N(NS(=O)(=O)c3ccc(C)cc3)C2=O)cc1	-10%	-9%[11.6 µM]	-1%	-20	?	-10%
C/C(=N\OCc1nc2ccccc2c(=O)n1/N=C/c1cc([N+](=O)[O-])ccc1O)c1ccccc1	-12%	-19%	2%	-54*	16%	-30%
CC(=O)Nc1cccc(OCc2cccc(C3Nc4ccccc4C(=O)N3Cc3ccco3)c2)c1 (stereo not given)	nt	nt	nt	nt	52%	nt
CSc1ccc(CCNC(=O)CSc2ccsc2[N+](=O)[O-])cc1	-9%	-32%	-3%	-51*	?	-1%
CC1=C(C#N)C(=O)NC(=O)/C1=C\c1ccc(-c2ccc(C)cc2[N+](=O)[O-])o1	-1%	?	-2%	-75*	?	-6%
CCCCCCCCCC[n+]1ccc(/C=C/c2c(C)[nH]c3ccccc23)c2ccccc21	nt	nt	-12%	nt	nt	45µM*
CC1CCCN(C(=S)SCC(=O)c2cc(Br)cc(Br)c2O)C1 (stereo not given)	i	89µM*	4%	-4	?	50µM*
COc1cccc(S(=O)(=O)N2CCN(S(=O)(=O)c3ccc4c(c3)OCCO4)CC2)c1	nt	nt	nt	nt	-1%	nt
COc1ccccc1Nc1nc(NCc2ccco2)c2ccccc2n1	7%	-31%	-1%	-6	2%	-19%
COc1cc(/C=C2/C(=O)N(c3ccc(C)c(C)c3)N=C2C)cc([N+](=O)[O-])c1O	-7%	-12%	6%	-11	-6%	1%
CN=C1S/C(=C\c2ccc(O)c(OC)c2)C(=O)N1C	i	-28%	9%	6	15%	-16%
O=[N+]([O-])c1ccc2c(c1N1CCCCC1)=NC1(CCCCC1)[N+]=2[O-]	-3%	-16%	-1%	-53*	-18%	-20%
O=C(c1ccc(-c2ccc(Cl)cc2)o1)N1CCN(S(=O)(=O)c2cccs2)CC1	-9%	4%	1%	1	34%	10%
CC(=O)Nc1ccccc1-c1nc(CNC(=O)c2cc(C)ccc2C)c(C)o1	nt	nt	2%	nt	nt	nt
COc1ccc(/C=C2\SC(=O)N=C2N)cc1OC	?	-3%	-4%	-4	-4%	-4%
O=[N+]([O-])c1cc(-c2ccc(/C=N\n3cnnc3)o2)cc([N+](=O)[O-])c1	7%	-25%	0%	-59*	-5%	-7%
COc1ccc(C(=O)Nc2ccc(-c3n[nH]c(=S)o3)cc2)cc1OC	nt	-9%	-1%	-53*	-3%	9%
Cn1nc(C(C)(C)C)cc1N1C(=O)CCC1(C)C(=O)NC1CCCCC1 (stereo not given)	nt	-1%	-6%	7	nt	nt
CN(C)c1ccc(/C=C/N2C=CCc3c2ccc2ccccc32)cc1	nt	nt	-11%	nt	nt	11µM*
CN(C)CCCNc1nc(-c2ccccc2)nc2ccccc12	i	-3%	-2%	-1	0%	-13%
CCCCn1c(SCC(=O)c2ccc(OC)cc2OC)nc2cc(S(N)(=O)=O)ccc21	0%	?	-4%	-54*	?	-11%
NC(CO)C(=O)NNCc1ccc(O)c(O)c1O (stereo not given)	-4%	-2%[11.6 µM]	-4%	-54*	-8%	20µM*
c1coc(-c2nnc(-c3ccco3)nn2)c1	?	20µM*	4%	-79*	?	45µM*
COC(=O)C1CCN(c2nc(CN(C)C3CCOC3)nc3cc(OC)c(OC)cc23)CC1 (stereo not given)	nt	nt	-6%	nt	nt	nt
COc1ccc(CNCCS(=O)(=O)NN2CCOCC2)cc1	-6%	8%	-2%	-63*	-2%	-11%
COc1ccc(-c2c3c([nH]c(=S)c2C#N)CCC3)cc1	-6%	-9%[57.1 µM]	2%	-70*	?	-2%
COc1ccc2c(C)nc(Nc3nc(C)c(C)c(=O)[nH]3)nc2c1	-4%	2%[57.1 µM]	-2%	nt	1%	45µM*

High-throughput results: PubChem BioAssay, National Center for Advancing Translational Sciences (NCATS)
